Measurements published in PubChem BioAssay (Tox21).
Results filed as inconclusive are left out. More than one record can exist for a structure, and the calls need not agree. Active and inactive are the calls of the source. Calls come from the whole dose curve; as a rule, active = well fitted curve in the direction sought with a large enough effect in the repeat runs; inconclusive = weak or mixed curves; inactive = no such curve, though single readings can be large; an effect the other way counts as inactive or inconclusive.

How the values were obtained:
[1] = target: Cytochrome P450 2D6 (Homo sapiens) (UniProt P10635); test: Cytochrome P450 Family 2 Subfamily D Member 6 (CYP2D6) small molecule antagonists: luciferase reporter qHTS assay (AID 1671196); note: series mostly up to about 120 µM; nearly all actives have a fitted effect of over 50% in size
Sequence of Cytochrome P450 2D6 (Homo sapiens) (P10635 whole entry, looked up): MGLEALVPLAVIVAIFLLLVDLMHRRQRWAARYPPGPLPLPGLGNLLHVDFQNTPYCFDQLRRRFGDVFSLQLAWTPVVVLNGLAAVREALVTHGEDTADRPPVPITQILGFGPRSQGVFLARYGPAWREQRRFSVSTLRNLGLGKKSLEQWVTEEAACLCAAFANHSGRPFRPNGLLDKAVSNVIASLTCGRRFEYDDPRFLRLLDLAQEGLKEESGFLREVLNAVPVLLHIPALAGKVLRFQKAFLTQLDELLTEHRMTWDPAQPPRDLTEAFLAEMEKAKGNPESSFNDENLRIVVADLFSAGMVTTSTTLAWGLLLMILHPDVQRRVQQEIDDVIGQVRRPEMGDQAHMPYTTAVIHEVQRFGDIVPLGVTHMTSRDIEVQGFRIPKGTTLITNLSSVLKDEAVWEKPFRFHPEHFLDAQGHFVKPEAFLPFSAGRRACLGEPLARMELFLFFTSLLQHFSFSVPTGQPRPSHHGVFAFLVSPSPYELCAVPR
How it was run: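 Luminogenic proluciferin substrate, CYP2D6 enzyme; 10 min RT preincubation with compound, NADPH regeneration system added, 1 h RT. Stop/detection reagent, 20 min RT, luminescence read (RLU). Signal proportional to CYP activity.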

[2] = target: Cytochrome P450 2C19 (Homo sapiens) (UniProt P33261); test: Cytochrome P450 Family 2 Subfamily C Member 19 (CYP2C19) small molecule antagonists: luciferase reporter qHTS assay (AID 1671197); note: nearly all actives have a fitted effect of over 65% in size; note: potency is the fitted concentration of half-maximal effect
Sequence of Cytochrome P450 2C19 (Homo sapiens) (P33261 whole entry, looked up): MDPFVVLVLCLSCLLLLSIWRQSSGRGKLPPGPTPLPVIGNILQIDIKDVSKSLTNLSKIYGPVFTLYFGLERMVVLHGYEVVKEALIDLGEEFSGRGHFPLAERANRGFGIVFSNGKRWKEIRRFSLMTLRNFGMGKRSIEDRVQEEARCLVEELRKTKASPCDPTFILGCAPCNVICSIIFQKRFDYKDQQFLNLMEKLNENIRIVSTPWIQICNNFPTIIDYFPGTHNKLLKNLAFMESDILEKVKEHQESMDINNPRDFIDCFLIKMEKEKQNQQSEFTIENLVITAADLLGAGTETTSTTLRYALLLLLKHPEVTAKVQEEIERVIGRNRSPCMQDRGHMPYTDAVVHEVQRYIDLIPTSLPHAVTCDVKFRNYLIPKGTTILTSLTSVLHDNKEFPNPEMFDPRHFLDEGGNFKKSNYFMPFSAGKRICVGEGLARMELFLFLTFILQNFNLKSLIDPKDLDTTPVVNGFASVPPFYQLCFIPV
How it was run: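 P450-Glo CYP2C19 screening system; proluciferin substrate; DMSO compound stocks; 10 min RT preincubation; NADPH regeneration, 1 h at 37C; luciferin detection reagent, 20 min RT; luminescence as RLU.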

[3] = target: Cytochrome P450 2C9 (Homo sapiens) (UniProt P11712); test: Cytochrome P450 Family 2 Subfamily C Member 9 (CYP2C9) small molecule antagonists: luciferase reporter qHTS assay (AID 1671198); note: series mostly up to about 120 µM; nearly all actives have a fitted effect of over 50% in size
Sequence of Cytochrome P450 2C9 (Homo sapiens) (P11712 whole entry, looked up): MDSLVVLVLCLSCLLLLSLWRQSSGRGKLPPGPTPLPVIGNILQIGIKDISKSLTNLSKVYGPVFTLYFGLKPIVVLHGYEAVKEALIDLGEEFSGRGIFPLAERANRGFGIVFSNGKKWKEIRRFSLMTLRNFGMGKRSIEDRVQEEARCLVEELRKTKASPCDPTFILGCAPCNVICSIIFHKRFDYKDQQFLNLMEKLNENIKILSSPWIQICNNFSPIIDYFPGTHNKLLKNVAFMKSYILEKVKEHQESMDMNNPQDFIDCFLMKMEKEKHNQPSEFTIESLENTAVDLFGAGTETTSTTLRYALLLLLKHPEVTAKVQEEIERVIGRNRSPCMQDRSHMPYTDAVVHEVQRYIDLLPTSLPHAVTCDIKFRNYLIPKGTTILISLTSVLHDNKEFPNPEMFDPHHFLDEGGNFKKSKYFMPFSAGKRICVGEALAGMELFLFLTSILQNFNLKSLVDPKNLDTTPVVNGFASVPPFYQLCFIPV
How it was run: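 P450-Glo proluciferin substrate with CYP2C9 enzyme; 10 min RT preincubation, then NADPH regeneration 1 h at 37C; luciferin detection reagent 20 min RT, luminescence in relative luminescence units.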

[4] = target: Cytochrome P450 1A2 (Homo sapiens) (UniProt P05177); test: Cytochrome P450 Family 1 Subfamily A Member 2 (CYP1A2) small molecule antagonists: luciferase reporter qHTS assay (AID 1671199); note: series mostly up to about 120 µM; nearly all actives have a fitted effect of over 50% in size
Sequence of Cytochrome P450 1A2 (Homo sapiens) (P05177 whole entry, looked up): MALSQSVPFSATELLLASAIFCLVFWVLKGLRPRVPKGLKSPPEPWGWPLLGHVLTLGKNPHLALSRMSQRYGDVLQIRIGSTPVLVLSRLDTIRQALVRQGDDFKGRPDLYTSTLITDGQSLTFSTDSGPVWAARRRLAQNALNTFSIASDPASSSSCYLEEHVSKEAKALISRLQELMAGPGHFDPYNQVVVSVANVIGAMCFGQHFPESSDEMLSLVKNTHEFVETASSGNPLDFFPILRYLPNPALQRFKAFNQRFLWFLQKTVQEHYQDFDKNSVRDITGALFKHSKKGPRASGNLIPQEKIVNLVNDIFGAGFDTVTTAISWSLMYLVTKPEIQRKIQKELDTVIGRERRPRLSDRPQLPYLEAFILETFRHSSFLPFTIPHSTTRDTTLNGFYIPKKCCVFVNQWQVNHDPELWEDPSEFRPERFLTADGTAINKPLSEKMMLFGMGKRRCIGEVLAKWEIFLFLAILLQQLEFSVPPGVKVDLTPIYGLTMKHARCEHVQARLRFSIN
How it was run: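 Luminescence readout (relative luminescence units) after luciferin detection reagent, 20 min RT. Preceded by 1 h room-temperature CYP1A2 reaction with NADPH regeneration solution following 10 min compound preincubation with enzyme and proluciferin substrate. Furafylline positive control.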

[5] = target: Cytochrome P450 3A4 (Homo sapiens) (UniProt P08684); test: Cytochrome P450 Family 3 Subfamily A Member 4 (CYP3A4) small molecule antagonists: luciferase reporter qHTS assay (AID 1671201); note: series mostly up to about 120 µM; nearly all actives have a fitted effect of over 50% in size
Sequence of Cytochrome P450 3A4 (Homo sapiens) (P08684 whole entry, looked up): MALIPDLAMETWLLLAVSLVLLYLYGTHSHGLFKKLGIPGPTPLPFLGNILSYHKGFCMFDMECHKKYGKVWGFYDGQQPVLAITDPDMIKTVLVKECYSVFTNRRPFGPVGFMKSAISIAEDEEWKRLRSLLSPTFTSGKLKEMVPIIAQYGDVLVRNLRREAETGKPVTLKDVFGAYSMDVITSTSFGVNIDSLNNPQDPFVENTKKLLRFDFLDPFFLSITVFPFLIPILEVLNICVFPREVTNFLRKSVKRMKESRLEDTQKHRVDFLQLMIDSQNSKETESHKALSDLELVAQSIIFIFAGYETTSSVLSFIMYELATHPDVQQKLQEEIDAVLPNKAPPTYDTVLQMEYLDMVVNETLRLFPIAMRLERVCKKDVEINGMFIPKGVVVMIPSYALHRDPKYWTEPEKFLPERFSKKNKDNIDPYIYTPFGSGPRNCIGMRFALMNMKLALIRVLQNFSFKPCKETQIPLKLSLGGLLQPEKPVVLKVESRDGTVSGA
How it was run: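 Proluciferin-to-luciferin conversion by CYP3A4, NADPH-regenerated, 1 h RT; luminescence read as RLU. Ketoconazole as control.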

[6] = target: Voltage-gated inwardly rectifying potassium channel KCNH2 (Homo sapiens) (UniProt Q12809); test: Human Ether-a-go-go-Related Gene (hERG) channel small molecule antagonists: fluorescence cell-based qHTS assay (AID 1671200)
Sequence of Voltage-gated inwardly rectifying potassium channel KCNH2 (Homo sapiens) (Q12809 whole entry, looked up): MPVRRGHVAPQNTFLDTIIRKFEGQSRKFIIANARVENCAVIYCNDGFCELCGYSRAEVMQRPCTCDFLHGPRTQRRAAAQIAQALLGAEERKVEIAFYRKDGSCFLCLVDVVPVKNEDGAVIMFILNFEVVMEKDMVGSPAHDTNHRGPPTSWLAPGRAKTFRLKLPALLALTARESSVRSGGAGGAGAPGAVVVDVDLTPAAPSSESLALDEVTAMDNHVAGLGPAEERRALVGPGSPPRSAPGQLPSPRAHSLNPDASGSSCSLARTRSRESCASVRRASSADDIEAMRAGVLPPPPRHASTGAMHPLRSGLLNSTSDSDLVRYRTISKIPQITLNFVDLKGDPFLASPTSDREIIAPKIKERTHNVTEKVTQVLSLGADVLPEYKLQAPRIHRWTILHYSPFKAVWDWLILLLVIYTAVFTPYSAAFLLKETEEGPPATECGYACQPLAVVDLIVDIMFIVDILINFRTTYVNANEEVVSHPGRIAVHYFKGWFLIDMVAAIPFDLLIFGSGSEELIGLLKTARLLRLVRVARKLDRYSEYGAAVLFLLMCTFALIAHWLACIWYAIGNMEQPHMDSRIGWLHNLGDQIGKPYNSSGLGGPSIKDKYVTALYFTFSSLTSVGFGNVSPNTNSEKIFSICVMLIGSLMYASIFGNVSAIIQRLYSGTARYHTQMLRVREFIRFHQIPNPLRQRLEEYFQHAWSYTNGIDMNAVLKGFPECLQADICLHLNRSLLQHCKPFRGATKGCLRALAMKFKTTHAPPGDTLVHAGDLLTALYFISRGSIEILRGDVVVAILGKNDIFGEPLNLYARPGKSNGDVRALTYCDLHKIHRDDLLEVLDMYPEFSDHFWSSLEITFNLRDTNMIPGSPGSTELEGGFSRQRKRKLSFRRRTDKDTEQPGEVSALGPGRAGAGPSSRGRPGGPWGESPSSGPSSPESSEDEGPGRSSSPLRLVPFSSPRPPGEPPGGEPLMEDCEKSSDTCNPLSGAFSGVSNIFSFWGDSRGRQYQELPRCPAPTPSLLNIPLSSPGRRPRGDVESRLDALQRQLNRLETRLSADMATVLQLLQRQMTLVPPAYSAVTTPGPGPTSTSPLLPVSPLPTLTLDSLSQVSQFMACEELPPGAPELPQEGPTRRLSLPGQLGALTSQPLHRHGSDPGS
How it was run: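 Kinetic two-minute fluorescence traces, sampled at 1 s, were collected following thallium stimulus of U2OS cells (1000 per well) that had been cultured overnight at 37 C and loaded with FluxOR II.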

Measured: Potency

O=C(O)c1ccc([N+](=O)[O-])cc1
not listed: [6]
inactive: all other assays above

Nc1nc2ncc(CNc3ccc(C(=O)N[C@@H](CCC(=O)O)C(=O)O)cc3)nc2c(=O)[nH]1
56.4 µM (active) and inactive: [2]
inactive: [1] | [3] | [5]

CC(C)n1c(/C=C/[C@@H](O)C[C@@H](O)CC(=O)O)c(-c2ccc(F)cc2)c2ccccc21
inactive: [1] | [2] | [6] | [5]
